Data as given in PubChem BioAssay AID485317 (Broad Institute, 2010).
Hit rate of the full screen: of about 290,000 compounds, about 11,000 (3.8%) were called active. What follows is part of a selection rich in actives, with near analogues and random picks from the rest. Values without a mark were called inactive.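 How the source made its calls: active means mean replicate inhibition above about 79%, with every replicate also reaching it (limit read from the data); inconclusive means only one of the two criteria met; inactive means mean below limit and not every replicate reaching it.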

Molecular target: FAD-linked sulfhydryl oxidase ALR (Homo sapiens) (UniProt P55789)
Test: ALR-catalysed DTT oxidation blockers – biochemical, H2O2 detection, HRP-luminol luminescence, single point, primary screen (AID 485317)
Conditions: purified ALR, stronger effect = higher value, concentration not given here

Sequence of FAD-linked sulfhydryl oxidase ALR (Homo sapiens) (P55789 whole entry, looked up): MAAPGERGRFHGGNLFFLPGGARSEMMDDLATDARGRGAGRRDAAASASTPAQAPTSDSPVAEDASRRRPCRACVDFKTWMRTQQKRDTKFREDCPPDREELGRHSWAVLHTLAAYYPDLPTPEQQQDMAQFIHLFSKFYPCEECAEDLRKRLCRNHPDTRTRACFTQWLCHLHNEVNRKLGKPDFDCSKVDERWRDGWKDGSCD

Point of comparison: `COc1cccc(NC(=O)COc2cccnc2[N+](=O)[O-])c1`, inhibition -5.23%. Against it:
- Cc1ccc(C)c(-c2nnc(NC(=O)CS(=O)(=O)c3ccccc3)o2)c1 — higher, 1.8%
- Cc1oc2c(C)c3oc(=O)c(CC(=O)N[C@@H](CC(C)C)C(=O)N[C@@H](Cc4ccccc4)C(=O)O)c(C)c3cc2c1C — higher, 40.1%
- Cc1cc(=O)oc2c(C)c(OC(C)C(=O)NC3CCN(Cc4ccccc4)CC3)ccc12 (centres undefined) — higher, 2.88%
- CC1(C)CC[C@@]2(C(=O)O)C(C1)C1=CCC3[C@@]4(C)CC[C@H](O)C(C)(C)C4CC[C@@]3(C)[C@]1(C)C[C@H]2O (some centres undefined) — lower, -9.85%
- CCOC(=O)c1cccc(NC(=O)c2ccc(F)cc2F)c1 — higher, 6.05%
- CN(C)CCCN(C(=O)c1ccc(S(=O)(=O)N2CCCCCC2)cc1)c1nc2cc3c(cc2s1)OCCO3 — higher, -4.06%
- CCC(O)CNc1nc(-n2nc(C)cc2C)nc2sc3c(c12)CC(C)(C)OC3 (centres undefined) — higher, -2.25%
- CC/C(C)=N/Nc1nc2sc3c(c2c(=O)[nH]1)CC(C)(C)OC3 — higher, 15.5%
- CC(C)C(NC(=O)c1c(F)cccc1F)C(=O)NNC(=O)c1ccccc1 (centres undefined) — lower, -7.7%
- COc1ccc2sc(N(CCCN(C)C)C(=O)c3ccc(S(=O)(=O)N(C)C4CCCCC4)cc3)nc2c1 — lower, -5.65%
- O=C(NCC(=O)N1CCCC(C(F)(F)F)C1)c1ccccc1F (centres undefined) — lower, -7.32%
- Cc1ccc(N=C2SCCCN2C(=O)c2cccc(N3C(=O)CCC3=O)c2)cc1Cl — lower, -9.4%
- N#Cc1nc(-c2cccc3ccccc23)oc1N — higher, 0.469%
- COC(=O)c1ccc(CSc2nncn2N)cc1 — lower, -17.1%
- Cn1c(CNC(=O)c2ccccc2F)nnc1SCc1ccc(F)cc1 — higher, -2.09%
- CC(=O)Nc1ccc(NC(=O)CCN2C(=O)C3CC=CCC3C2=O)cc1 (centres undefined) — higher, -1.74%
- CC1=NNC(=O)C1Cc1c(Cl)cccc1Cl (centres undefined) — higher, 13.8%
- CCn1c(SC(C)C(=O)Nc2ccc(N3CCOCC3)cc2)nnc1-c1ccco1 (centres undefined) — higher, 46.7%
- O=C(NNc1ncnc2c1cnn2-c1ccccc1)c1ccco1 — lower, -5.39%
- Cc1ccc(Nc2ncnc3c2cnn3C)c(C)c1 — higher, -4.69%
- CSCCC(NC(=O)COc1ccccc1)C(=O)OCCOc1ccc(F)cc1 (centres undefined) — higher, -0.0039%
- Cc1ccc(S(=O)(=O)NCCC(=O)OCC(=O)N(C)c2ccccc2)cc1 — higher, -0.745%
- COc1ccc(S(=O)(=O)N2CCN(C(C)C(=O)Nc3ccc(C(C)C)cc3)CC2)cc1 (centres undefined) — higher, -3.15%
- COc1ccc(-c2nn(-c3ccccc3)cc2/C=C2/SC(=S)N(CCCC(=O)O)C2=O)c(C)c1 — higher, 3%
- COc1cccc(-c2nn(-c3ccccc3)cc2/C=C(\C#N)C(=O)NCCCn2ccnc2)c1 — lower, -6.12%
- COc1cccc(COC(=O)C2CCN(S(=O)(=O)c3cccs3)CC2)c1OC — lower, -64%
- COc1cc(C(=O)NCC(=O)N2CC=C(c3ccccc3)CC2)cc(OC)c1OC — higher, 3.4%
- O=C(NCCSc1ncc(-c2ccccc2)[nH]1)c1ccco1 — higher, 4.62%
- COc1ccc(OC)c(S(=O)(=O)N2CCCC(C(=O)N3CCC(C(N)=O)CC3)C2)c1 (centres undefined) — higher, -3%
- O=C(Cc1ccccc1)Nc1ccc(NC(=O)c2cccnc2)cc1 — higher, -3.14%
- COc1ccc(NC(=O)CSCc2ccc([N+](=O)[O-])cc2)cc1OC — higher, -0.226%
- O=C(O)c1ccccc1NC(=O)c1ccccc1-c1ccccc1C(=O)O — lower, -5.64%
- Cc1c(NC(=O)CSCc2ccccc2)cccc1C(=O)O — lower, -23.6%
- CC1CCc2[nH]c3ccc(C(=O)N(C)CC(=O)Nc4cccc(F)c4)cc3c2C1 (centres undefined) — higher, 2.5%
- Cc1noc(C)c1S(=O)(=O)N(C)C[C@H]1Oc2ccc(NC(=O)C3CCCCC3)cc2C(=O)N([C@H](C)CO)C[C@@H]1C — higher, 0.231%
- CCN(C[C@H]1N[C@@](CC)(C(=O)OC)[C@H]2C(=O)N(C)C(=O)[C@@H]12)C(=O)Nc1ccc(F)cc1 — higher, 0.784%

`Cc1c(OC(C)C(=O)N[C@@H](Cc2ccccc2)C(=O)O)ccc2c3c(c(=O)oc12)CCCC3` (some centres undefined) was tested, and the inhibition was 86.8% (active).
In the case of `C=CCNC(=S)NNc1ncnc2sc3c(c12)CC(C)(C)OC3`, the inhibition is reported as 98.8% (active).
With `CC(C)CC(CC(C)C)=NNC(=O)c1ccc(CSc2nncn2C)cc1` the inhibition was 98.2% (active).
In the case of `Cc1ccc(-n2ncc3c(Nc4cccc(C(=O)O)c4)ncnc32)cc1`, the inhibition is reported as 94% (active).
With `CN(C)S(=O)(=O)c1cccc(-c2nn(-c3ccccc3)cc2/C=C2\SC(=S)N(CC(=O)O)C2=O)c1` the inhibition was 95.8% (active).
With `O=C(Cc1ccccc1)Nc1ccc(C(=O)Nc2ccccc2C(=O)O)cc1` the inhibition was 87.1% (active).
In the case of `O=C(CSCc1ccc([N+](=O)[O-])cc1)Nc1cccc(C(=O)Nc2ccccc2C(=O)O)c1`, the inhibition is reported as 99% (active).
